According to PubChem BioAssay (Tox21):
Records with an inconclusive call do not appear. Entries that show only a call come without a potency. The source made the active and inactive calls. Unless noted, calls follow the shape of the dose curve; as a rule, active = well fitted curve in the direction sought with a large enough effect in the repeat runs; inconclusive = weak or mixed curves; inactive = no such curve, though single readings can be large; an effect the other way counts as inactive or inconclusive.

How the values were obtained:
[1] = qHTS assay to identify small molecule antagonists of the estrogen receptor alpha (ER-alpha) signaling pathway using the BG1 cell line in the presence of 0.1 nM 17-beta-estradiol - cell viability counter screen (AID 1259241); also: nearly all actives have a fitted effect of over 40% in size
Procedure, shortened: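 VM7Luc4E2 cells (endogenous ER-alpha, 4×ERE-luciferase), hormone-starved 5 days in charcoal-stripped FBS, were treated with compounds plus 0.1 nM 17beta-estradiol for 22 hr at 37C; viability read in same wells as CellTiter-Fluor live-cell protease fluorescence.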

[2] = qHTS assay to identify small molecule antagonists of the androgen receptor (AR) signaling pathway using the MDA cell line in the presence of 0.5 nM R1881 - cell viability counter screen (AID 1259242); also: nearly all actives have a fitted effect of over 45% in size
Procedure, shortened: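 qHTS format. MDA-kb2 (MMTV-luc, AR/GR responsive) + cpd + 0.5 nM R1881 final, 16 hr 37C/0% CO2 → CellTiter-Fluor 30 min → fluorescence intensity.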

[3] = biological target: Estrogen receptor (Homo sapiens) (UniProt P03372); test: qHTS assay to identify small molecule antagonists of the estrogen receptor alpha (ER-alpha) signaling pathway using the BG1 cell line in the presence of 0.1 nM 17-beta-estradiol (AID 1259244); also: nearly all actives have a fitted effect of over 50% in size
Chain of Estrogen receptor (Homo sapiens) (P03372 whole entry, looked up): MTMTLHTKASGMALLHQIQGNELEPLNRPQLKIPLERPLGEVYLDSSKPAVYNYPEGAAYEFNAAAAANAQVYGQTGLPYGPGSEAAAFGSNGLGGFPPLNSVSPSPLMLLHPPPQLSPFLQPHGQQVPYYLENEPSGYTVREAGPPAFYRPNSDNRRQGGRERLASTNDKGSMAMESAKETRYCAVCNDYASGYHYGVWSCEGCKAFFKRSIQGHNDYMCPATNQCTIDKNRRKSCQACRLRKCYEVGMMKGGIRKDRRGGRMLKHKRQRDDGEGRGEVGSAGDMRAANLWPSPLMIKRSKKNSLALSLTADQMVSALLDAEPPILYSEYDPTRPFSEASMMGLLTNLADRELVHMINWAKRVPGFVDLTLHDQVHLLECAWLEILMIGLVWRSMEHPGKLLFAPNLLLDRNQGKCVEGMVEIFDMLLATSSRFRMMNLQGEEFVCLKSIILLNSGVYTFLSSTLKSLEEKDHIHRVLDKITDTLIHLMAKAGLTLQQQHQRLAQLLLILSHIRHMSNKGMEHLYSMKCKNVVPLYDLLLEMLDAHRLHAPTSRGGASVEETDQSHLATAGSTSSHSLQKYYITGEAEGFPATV
Procedure, shortened: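 Reporter is a stably transfected luciferase under four estrogen responsive elements in VM7Luc4E2 cells expressing native full-length ER-alpha; inhibition of 0.1 nM (final) 17beta-estradiol-driven signal over 22 h is read by luminescence.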

[4] = qHTS assay to identify small molecule HDAC inhibitors (AID 1259364); also: potency is read from the fitted curve at half-maximal effect;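 also: wild-type HCT-116 cells with endogenous class I/II HDAC activity; nearly all actives have a fitted effect of over 45% in size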
Procedure, shortened: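 Quantitative high-throughput format: overnight-seeded HCT-116 cells got compounds for 2 hr at 37C; HDAC-Glo I/II reagent added, 30 min RT, luminescence measured.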

[5] = qHTS assay to identify small molecule HDAC inhibitors - cell viability counter screen (AID 1259365); also: series mostly up to about 92 µM; nearly all actives have a fitted effect of over 50% in size
Procedure, shortened: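 Wild-type HCT-116 cells were seeded at 1,500 per well, incubated overnight at 37 C, then exposed to compounds in DMSO for 2hr. Viability was read by CellTiter-Glo luminescence after 30min at room temperature.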

[6] = qHTS assay to identify small molecule agonists of the sonic hedgehog signaling (Shh) pathway - cell viability counter screen (AID 1259366); also: nearly all actives have a fitted effect of over 50% in size; also: potency is read from the fitted curve at half-maximal effect
Procedure, shortened: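 NIH/3T3-derived 3T3 Gli1-Luc cells (stable Gli1-responsive firefly luciferase reporter) were seeded, rested 4 hr at 37 C/5% CO2, then exposed to compounds in DMSO for 24 hr; viability was read by CellTiter-Fluor fluorescence in the same wells.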

[7] = qHTS assay to identify small molecule antagonists of the sonic hedgehog signaling (Shh) pathway - cell viability counter screen (AID 1259367); also: nearly all actives have a fitted effect of over 55% in size; also: potency is read from the fitted curve at half-maximal effect
Procedure, shortened: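 Viability was read by CellTiter-Fluor fluorescence in the same wells, reagent added 23 hr into compound treatment and incubated 1 hr at 37C. The 3T3 Gli1-Luc reporter cells (2,000/well) received conditioned medium after compound and ran 24 hr.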

[8] = qHTS assay to identify small molecule phospholipidosis (PLD) inducers (AID 1259344; active = well fitted curve in the direction sought with a large enough effect; an effect the other way counts as inactive or inconclusive)
Procedure, shortened: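 Phospholipid accumulation was scored by imaging: fixed, Hoechst-counterstained HepG2 cells stained with LipidTOX Red after 24 h compound exposure at 37 C. Read-outs were pit count and pit intensity per well or per cell, with amiodarone and DMSO controls.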

| SMILES | Potency [1] | Potency [2] | Potency [3] | Potency [4] | Potency [5] | Potency [6] | Potency [7] | Potency [8] |
| --- | --- | --- | --- | --- | --- | --- | --- | --- |
| CCC(C)(C)OC | inactive | inactive | inactive | inactive | inactive | inactive | inactive | – |
| CCCC(C(=O)OCCN(CC)CC)(c1ccccc1)c1ccccc1 | – | – | inactive | inactive | inactive | – | inactive | – |
| CCCCN1CCCC1C(=O)Nc1c(C)cc(C)cc1C (stereo unspecified) | inactive | inactive | inactive | – | inactive | inactive | – | inactive |
| CN1CCCC(n2nc(Cc3ccc(Cl)cc3)c3ccccc3c2=O)CC1 (stereo unspecified) | – | inactive | – | inactive | – | 10.6 µM (active) | 10.6 µM (active) | – |
| CN1C(=O)OC(C)(C)C1=O | inactive | inactive | inactive | – | inactive | inactive | inactive | inactive |
| CC1(C)[C@H](C(=O)O)N2C(=O)C[C@H]2S1(=O)=O | inactive | inactive | inactive | inactive | inactive | inactive | inactive | – |
| C(=C\c1ccccc1)/c1ccccc1 | inactive | inactive | inactive | 19.2 µM (active) | – | inactive | inactive | – |
